Experimental findings from PubChem BioAssay AID1852 (Sanford-Burnham Center for Chemical Genomics, 2009) are described below.

In general, inhibition refers to the relative decrease from the control value, in per cent.

Among all 2,500 compounds or so, about 1,100 (44%) were called active.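 How the source made its calls: active means inhibition above 50% at 4 µM in the single-point screen; inactive means inhibition of 50% or less.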 So high a share suggests a set chosen from earlier hits. The list shows a part of the results.

A short description of the assay: blockers of TNF-a NF-kB luciferase induction – cell-based, HEK293T NF-kB-Luc, luminescence, selectivity assay for NOD1/NOD2 signaling inhibitor project, primary screen (AID 1852). The following applies: TNF-a induced, 14 h, at 4 µM, stronger effect = higher value.
On to `N=c1c2c(n(Cc3ccc(Cl)cc3)c3c1CCC3)CCC2`, for which the inhibition is 12.4% (inactive).

Consider `CCOC(=O)C(=CNc1ccc2c(c1)c1ccccc1n2CC)C(=O)OCC`, for which the inhibition is 17.5% (inactive).

In the case of `Cc1noc2ncnc(N3CCN(c4cccc(Cl)c4)CC3)c12`, the inhibition was 19% (inactive).

On to `COc1ccccc1-c1nnc(Sc2nc([N+](=O)[O-])nn2C)o1`, for which the inhibition is 54.9% (active).

Consider `O=C(Nc1cccc(-c2ccc(N3CCCCC3)nn2)c1)C(F)(F)F`, for which the inhibition is -90.7% (inactive).

Regarding `c1ccc(CCc2nn3c(-c4ccncc4)nnc3s2)cc1`, the inhibition is 82.6% (active).

With `COc1ccc(NC(=O)CN2CCc3ccccc3C2)c([N+](=O)[O-])c1`, the inhibition is -10.5% (inactive).

`Cn1c(/C=C/c2ccc(Br)cc2)c([N+](=O)[O-])c(=O)n(C)c1=O`: the inhibition was -12.1% (inactive).

As to `O=C(CCl)NC(Cc1ccccc1)c1ccccc1` (configuration not stated), the inhibition was 21.3% (inactive).

In the case of `O=[N+]([O-])c1ccc(NC(=S)NCc2ccc(F)cc2)cc1`, the inhibition is 22.1% (inactive).

As for `Cc1cccc(Nc2ncnc3onc(-c4cccc(Cl)c4)c23)c1C`, the inhibition was 15.5% (inactive).

Take `O=C(CSc1cccc2cccnc12)Nc1ccc(S(=O)(=O)N2CCOCC2)cc1`: the inhibition was 104% (active).

As to `CN(C)S(=O)(=O)c1ccc(C(=O)Nc2nc(-c3cc4ccccc4o3)cs2)cc1`, the inhibition is 36.3% (inactive).

Turning to `O=[N+]([O-])c1ccc(O)c(Nc2ncnc3ccc(Br)cc23)c1`, the inhibition is 14.6% (inactive).

In the case of `Oc1[nH]c2ccccc2c1N=NC(=S)N1CCOCC1`, the inhibition was 94.8% (active).

Regarding `O=C(N/N=C/c1ccc([N+](=O)[O-])o1)c1ccc2c(c1)OCO2`, the inhibition was 71.8% (active).

Turning to `CCOC(=O)C1CCN(c2ncnc3c2cnn3-c2ccc(Cl)cc2)CC1`, the inhibition is 36.4% (inactive).

In the case of `COc1ccc(C(NC(C)=O)c2ccc3cccnc3c2O)c(OC)c1` (configuration not stated), the inhibition is 99.8% (active).

For `Cc1nc2ccccc2c2oc(C(=O)NCC3COc4ccccc4O3)cc12` (configuration not stated), the inhibition was 39.3% (inactive).

Consider `CCc1nn2cc(C(=O)c3cc(Cl)ccc3O)cnc2c1-c1ccc(F)cc1`, for which the inhibition was -6% (inactive).

`O=C(c1[nH]ncc1-c1ccccc1)C1CO1` (configuration not stated): the inhibition is 2.8% (inactive).

Consider `O=[N+]([O-])c1cc(/C=N/Nc2nc3ccccc3[nH]2)c(O)cc1O`, for which the inhibition is 66.5% (active).

Regarding `Cc1ccc(S(=O)(=O)c2cc3cc(Br)ccc3oc2=O)cc1`, the inhibition was 58.4% (active).

Regarding `C/C=C/Cn1c(SCc2ccc(C)cc2)nc2c1c(=O)[nH]c(=O)n2C`, the inhibition is 18.9% (inactive).

As for `CCN(CC)S(=O)(=O)c1ccc(N2CCOCC2)c(NC(=O)c2cc([N+](=O)[O-])ccc2Cl)c1`, the inhibition is -28.1% (inactive).

As to `COc1cc(C(=O)Nc2scc(-c3ccc(Br)cc3)c2C(=O)O)cc(OC)c1OC`, the inhibition was 21.5% (inactive).

Turning to `CCc1c(C)nc2ccc(Br)cc2c1SCCC#N`, the inhibition was 43.8% (inactive).

Take `O=C(Sc1cccc2cccnc12)c1ccc(F)cc1`: the inhibition is 101% (active).

Turning to `CCOC(=O)c1c(-c2ccccc2)oc2cc(Br)c(O)c(C=O)c12`, the inhibition was 50% (inactive).

As to `COc1cccc(N2CCN(c3ncnc4c3[nH]c3ccc(F)cc34)CC2C)c1` (configuration not stated), the inhibition was 110% (active).

On to `COc1cccc(-n2c(CN3CCN(c4ccccc4)CC3)nc3ccc([N+](=O)[O-])cc3c2=O)c1`, for which the inhibition was -0.2% (inactive).

Turning to `Cc1ccc(NC(=O)c2cnc(N3CCN(c4ccccn4)CC3)c3ccccc23)c(Br)c1`, the inhibition is 99.8% (active).

Turning to `COc1cc(CNc2ccc3[nH]c(=O)[nH]c3c2)ccc1OCc1c(F)cccc1Cl`, the inhibition was 49.2% (inactive).

With `COc1ccc(Nc2cc(Nc3cc(OC)c(OC)c(OC)c3)ncn2)cc1`, the inhibition was 59.9% (active).

For the compound `Cc1cc(C(=O)CSc2nc3ccccc3c(=O)n2C)c(C)n1Cc1ccc2c(c1)OCO2`, the inhibition is 69.5% (active).

As to `Cn1c(=NC(=O)CCl)sc2ccccc21`, the inhibition is 37.1% (inactive).

For the compound `Cc1ccc(-c2c3c(nc4sc(C(N)=O)c(N)c24)CCC3)cc1`, the inhibition is 82.9% (active).

Turning to `O=c1cc(C(F)(F)F)nc(SCc2cccc3ccccc23)[nH]1`, the inhibition was 61.3% (active).

`Cc1ccc(OCC(=O)c2cc(C)n(Cc3ccco3)c2C)c([N+](=O)[O-])n1`: the inhibition was 65.1% (active).

For `O=C(Nc1nnc(-c2ccc3c(c2)CCCC3)o1)c1ccccc1Cl`, the inhibition is 106% (active).

On to `COc1ccc(C2=Nn3c([n+](C)c4ccccc43)SC2)cc1`, for which the inhibition is 32.8% (inactive).

For `CC(=O)NC(=C(Cl)Cl)S(=O)(=O)c1ccccc1`, the inhibition was 42.6% (inactive).

As for `Cc1nc(N)c(C#N)c(-c2cccnc2)c1-c1ccccc1`, the inhibition was 98.5% (active).

In the case of `Cc1cc(C(=O)NC2CCCc3c2cnn3-c2cccc(C)c2C)n(C)n1` (configuration not stated), the inhibition is 56.4% (active).

As to `Cn1c(SC2=CS(=O)(=O)c3ccccc32)nc2ccccc21`, the inhibition was 56% (active).

`COc1ccc(NS(=O)(=O)c2ccc3ccccc3c2)c2ncccc12`: the inhibition is 27.9% (inactive).

As for `O=C(Nc1cccc(NC(=O)c2sc3ccccc3c2Cl)c1)c1ccco1`, the inhibition is -117% (inactive).

For `Cc1[nH]n(-c2cccc(Cl)c2)c(=O)c1-c1ccc(Cl)cc1`, the inhibition was 51.9% (active).

As to `S=C(Nc1ccc(Cl)c(Cl)c1)NC1CCCCC1`, the inhibition was 44.7% (inactive).

As for `CCC(C)N(CC(=O)Nc1cccc(C)c1C)C(=O)CCl` (configuration not stated), the inhibition was 85.8% (active).

Consider `Cc1ccc(Nc2nc(N)nc(CCl)n2)c(C)c1`, for which the inhibition was 25.1% (inactive).

On to `CCc1ccc(NC(=O)c2cnc(N3CCN(c4ccccn4)CC3)c3ccccc23)cc1`, for which the inhibition is 78.3% (active).

For `CCN1C/C(=C/c2ccc(OC)c(O)c2)C(=O)/C(=C/c2ccc(OC)c(O)c2)C1`, the inhibition is 101% (active).

As to `CN(/N=C/c1cc(Cl)cc(Cl)c1O)C(=S)NC(C)(C)C`, the inhibition is 82.6% (active).

As to `O=C(CCl)Nc1c(C(=O)Nc2ccc3c(c2)OCCO3)oc2ccccc12`, the inhibition is -69.2% (inactive).

Consider `Oc1ccc2ccccc2c1N=Nc1ccccn1`, for which the inhibition was 95.8% (active).

Regarding `Cc1cccc(N2CCN(C(=O)CCCCCn3c(=S)[nH]c4ccc(N5CCOCC5)cc4c3=O)CC2)c1C`, the inhibition is -10.2% (inactive).

With `O=[N+]([O-])c1ccc(O)c(/C=N/Nc2nc3ccccc3[nH]2)c1`, the inhibition was 67.8% (active).

Take `CC(=O)c1ccc(-n2c(C)c(C(C)=O)c3cc(O)ccc32)cc1`: the inhibition was 50.8% (active).

`Clc1ccc(Nc2ncnc3ccc(Br)cc23)cc1`: the inhibition is 49.1% (inactive).

As to `O=C(Nc1ccccc1C(=O)O)c1cc(S(=O)(=O)Nc2ccccc2)ccc1Cl`, the inhibition was 58.9% (active).

`CC(=O)N1CC(C)Sc2ccc(S(=O)(=O)NCc3ccc(Cl)cc3)cc21` (configuration not stated): the inhibition is 11.8% (inactive).

On to `COc1ccccc1NS(=O)(=O)c1cccc(-n2c(O)c(C=Nc3ccccc3C(=O)O)c3ccccc3c2=O)c1`, for which the inhibition was 69% (active).

As to `COc1cccc(/C=N/NC(=O)c2ccc(-c3ccccc3)cc2)c1O`, the inhibition was 70% (active).

As for `CN(C)S(=O)(=O)N1CCC(Oc2cccc(C(=O)NC3CCCCC3)c2)CC1`, the inhibition is 20.4% (inactive).

As for `Cn1c(N2CCN(c3ccccn3)CC2)nc2c1c(=O)n(Cc1ccc(Cl)cc1)c(=O)n2C`, the inhibition was 17.7% (inactive).

In the case of `CCOC(=O)N1CCN(C(=O)c2ccc(Cn3c(=S)[nH]c4cc5c(cc4c3=O)OCO5)cc2)CC1`, the inhibition is 55.2% (active).

For `O=C(NC(=S)N(CCCCO)C1CCCCC1)c1sc2ccccc2c1Cl`, the inhibition was 104% (active).

As for `COc1cc(/C=N/NC(=O)c2cc3c(ccc4ccccc43)o2)cc(OC)c1O`, the inhibition was 36.5% (inactive).

For the compound `OCCCNc1ncnc2scc(-c3ccc(Cl)cc3)c12`, the inhibition was 78.5% (active).

Regarding `Cc1nc2ccc(NS(=O)(=O)c3ccc(F)c(C)c3)cc2[nH]1`, the inhibition was 42.8% (inactive).

Regarding `CC[n+]1c(/C=C/N(C)c2ccccc2)n(-c2ccccc2)c2ccc(-c3nc4ccccc4s3)cc21`, the inhibition was 102% (active).

In the case of `CCOC(=O)N1CCN(C(=O)c2ccc([N+](=O)[O-])cc2Cl)CC1`, the inhibition was 43% (inactive).

For `Cc1ccc(/C=C2/SC(=S)N(CCCC(=O)Nc3ccc(O)cc3)C2=O)cc1`, the inhibition is -26% (inactive).

Take `Cc1cc2c(NCc3ccccc3)ncnc2s1`: the inhibition was 42.6% (inactive).

For `COc1cccc(N=Nc2c(N)[nH]n3c(=O)cc(-c4ccccc4)nc23)c1`, the inhibition was 75.4% (active).

In the case of `Cc1cccc(NC(=O)CCNC(=O)c2ccc(Br)cc2)c1C`, the inhibition is -6.4% (inactive).

`Cc1ccc(NS(=O)(=O)c2cc([N+](=O)[O-])ccc2NNC(=S)Nc2cc(C)ccc2C)c(C)c1`: the inhibition was 77.3% (active).

In the case of `CCC(NC(=O)c1ccc2nc(Cc3ccc(OC)cc3)oc2c1)c1ccncc1` (configuration not stated), the inhibition was 34% (inactive).

As to `COc1ccc(COC(=O)NC2CCN(S(=O)(=O)c3ccc(OC)cc3)CC2)cc1`, the inhibition is 20.6% (inactive).

Turning to `COc1ccccc1NS(=O)(=O)c1cccc(NC(=O)Nc2ccc(Cl)cc2)c1`, the inhibition was 46.4% (inactive).

In the case of `CCOC(=O)CSc1n[nH]c(NC(=O)CC)n1`, the inhibition is -7.7% (inactive).

For `CC(=O)NC(c1ccccc1)c1cc([N+](=O)[O-])c2cccnc2c1O` (configuration not stated), the inhibition is 99.5% (active).

Regarding `C=CCn1c(Oc2ccccc2F)nc2c1c(=O)n(C)c(=O)n2C`, the inhibition was 78.4% (active).

In the case of `Cc1csc(NC(=O)C2CC(=O)N(c3ccc(C)c(C)c3)C2)n1` (configuration not stated), the inhibition was -11.9% (inactive).

With `CCOC(=O)c1c(NC(=O)CSc2ncn[nH]2)sc(C)c1C`, the inhibition was 37.2% (inactive).

For `COc1cc(/C=C2\C(=N)N3N=C(S(C)(=O)=O)SC3=NC2=O)ccc1OCCOc1ccc(C)cc1`, the inhibition was -39.5% (inactive).

As to `C=CCSc1nsc(NC(=O)Nc2cccc(C(C)=O)c2)n1`, the inhibition was 85.2% (active).

Regarding `O=C(Nc1cc(Cl)ccc1-n1cncn1)c1ccc([N+](=O)[O-])s1`, the inhibition is 34.3% (inactive).

On to `CC1=C(C(=O)OCc2ccc3c(c2)OCO3)C(c2ccc(Cl)cc2)NC(=O)N1` (configuration not stated), for which the inhibition is 102% (active).

On to `O=C(Nc1ccc(N2CCN(C(=O)c3ccccc3)CC2)cc1)c1ccc([N+](=O)[O-])o1`, for which the inhibition is 25.2% (inactive).

For the compound `COc1ccc(NC(=O)CSc2ccc(-c3cccs3)nn2)c(OC)c1`, the inhibition is 72.8% (active).
